From PubChem BioAssay (EPA / NIEHS)
Calls of active or inactive are those of the source. Rule for the calls: active = hit-call score of the fitted dose curve at least 0.9, where 1 is the maximum; inactive = score below 0.9.

Columns and labels:
[1] = ATG_CRE_CIS: Attagene CIS-FACTORIAL HepG2 Assay for human cAMP Responsive Element (CRE) binding protein 3 (AID 2282926); conditions: HepG2 CRE cis-reporter, Attagene multiplexed mRNA; actives raise or lower the signal
Procedure, shortened: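 Endogenous transcription factor activity read via CRE-regulated reporter transcripts in transfected HepG2 cells. After 24 h exposure, RNA was reverse-transcribed, amplified, fluorescently labelled and sized by capillary electrophoresis; gain or loss fitted against DMSO.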

[2] = target: CCAAT/enhancer-binding protein beta (Homo sapiens) (UniProt P17676); assay: ATG_C_EBP_CIS: Attagene CIS-FACTORIAL HepG2 Assay for human CCAAT/Enhancer Binding Protein (C/EBP) beta (AID 2282927); conditions: HepG2 Attagene cis-factorial transcription factor reporter; actives raise or lower the signal
Procedure, shortened: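 HepG2, transient MRTU transfection, 24 h treatment. RT-PCR plus CE fluorescence; DMSO negative control, bidirectional fit.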

[3] = ATG_CMV_CIS: Attagene CIS-FACTORIAL HepG2 Assay for human CMV (Internal Marker) (AID 2282928); conditions: HepG2 CMV promoter reporter, transcription factor profiling; actives raise or lower the signal;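 note: endpoint acts as a background internal control marker rather than a target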
Procedure, shortened: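 24 h chemical treatment, HepG2 with transient multi-reporter transfection; RNA → oligo(dT) RT → PCR → 6-FAM extension → HpaI digest → CE fluorescence. Bidirectional fit, DMSO negative control.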

[4] = ATG_DR4_LXR_CIS: Attagene CIS-FACTORIAL HepG2 Assay for human Liver X Receptor (LXR), DR4 submotif (AID 2282929); conditions: HepG2 Attagene DR4 cis-reporter, mRNA transcription; actives raise or lower the signal
Procedure, shortened: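 HepG2 cells were transiently transfected with multiple cis-regulated reporter units and dosed for 24 hours. The DR4 reporter mRNA was quantified by RT-PCR, 6-FAM labelling and capillary electrophoresis. Bidirectional fits used DMSO as baseline.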

[5] = target: Aryl hydrocarbon receptor (Homo sapiens) (UniProt P35869); assay: ATG_Ahr_CIS: Attagene CIS-FACTORIAL HepG2 Assay for human Aryl Hydrocarbon Receptor (Ahr) (AID 2282930); conditions: HepG2 AhR cis-factorial reporter transcription; actives raise or lower the signal
Procedure, shortened: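 Endogenous factor activity is tracked through cis-promoter reporter units transfected into HepG2 cells. Transcript levels at 24 h are read by fluorescent RT-PCR and capillary electrophoresis, with activity in either direction scored relative to DMSO.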

[6] = ATG_AP_1_CIS: Attagene CIS-FACTORIAL HepG2 Assay for human Activator Protein 1 (AP-1) (AID 2282931); conditions: HepG2 Attagene cis-factorial AP-1 reporter mRNA; actives raise or lower the signal
Procedure, shortened: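 HepG2 cells transiently transfected with cis-element-driven reporter transcription units, dosed for 24 hours. Reporter mRNA measured by RT-PCR, 6-FAM labelling, HpaI digestion and capillary electrophoresis. Bidirectional fitting against DMSO baseline.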

[7] = ATG_AP_2_CIS: Attagene CIS-FACTORIAL HepG2 Assay for human Activator Protein 2 (AP-2) (AID 2282932); conditions: HepG2 AP-2 cis-reporter, Attagene transcription factor profiling; actives raise or lower the signal
Procedure, shortened: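 Read-out: fluorescent reporter mRNA via RT-PCR and capillary electrophoresis, 24 h post-dose in transiently transfected HepG2. Endogenous factors drive cis-promoter reporters; gain or loss of signal fitted bidirectionally against DMSO.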

[8] = ATG_BRE_CIS: Attagene CIS-FACTORIAL HepG2 Assay for human Bone Morphogenetic Protein (BMP) Response Element (BRE) (AID 2282933); conditions: HepG2 BMP response element reporter, Attagene transcription factor profiling; actives raise or lower the signal
Procedure, shortened: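 HepG2 cells transiently transfected with multiplexed cis-element reporter units were dosed with chemical for 24 h. Reporter mRNA was measured by RT-PCR with fluorescent labelling, HpaI digestion and capillary electrophoresis; bidirectional fitting relative to DMSO.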

[9] = target: Retinoic acid receptor alpha (Homo sapiens) (UniProt P10276); assay: ATG_DR5_RAR_CIS: Attagene CIS-FACTORIAL HepG2 Assay for human Retinoic Acid Receptor Alpha (RARE), DR5 submotif (AID 2282934); conditions: HepG2 Attagene cis-factorial RARE DR5 reporter, mRNA; actives raise or lower the signal;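 for AC50: reporter responds to endogenous RAR alpha beta and gamma in HepG2 not RARA alone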
Procedure, shortened: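 After 24 h of chemical exposure, transiently transfected HepG2 cells were lysed for total RNA; the DR5-regulated reporter transcript was quantified via RT-PCR and capillary electrophoresis, with activity fitted bidirectionally against DMSO.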

[10] = target: Transcription factor E2F1 (Homo sapiens) (UniProt Q01094); assay: ATG_E2F_CIS: Attagene CIS-FACTORIAL HepG2 Assay for human E2F Transcription Factor 1 (AID 2282935); conditions: HepG2 Attagene cis-reporter, E2F reporter RNA transcripts; actives raise or lower the signal
Procedure, shortened: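 Transient MRTU transfection of HepG2; 24 h compound exposure; RNA → oligo(dT) RT → PCR → FAM label → HpaI cut → CE fluorescence. Gain/loss of signal fit against DMSO.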

[11] = ATG_E_Box_CIS: Attagene CIS-FACTORIAL HepG2 Assay for human Enhancer Box (E-box) (AID 2282936); conditions: HepG2 E-box cis-reporter transcription, actives raise or lower the signal
Procedure, shortened: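 Transiently transfected HepG2, endogenous TF-driven reporters, 24 h dosing. Readout: RT-PCR plus capillary electrophoresis of fluorescent reporter fragments. Gain or loss of signal fitted bidirectionally against DMSO baseline.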

[12] = ATG_EGR_CIS: Attagene CIS-FACTORIAL HepG2 Assay for human Early Growth Response 1 (EGR1) (AID 2282938); conditions: HepG2 Attagene CIS-FACTORIAL EGR reporter mRNA; actives raise or lower the signal
Procedure, shortened: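 HepG2 cells transiently transfected with cis-element-driven multiplexed reporter units, dosed for 24 h. EGR1-element reporter mRNA quantified by RT-PCR, 6-FAM labelling, HpaI digestion and capillary electrophoresis; bidirectional fit versus DMSO.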

[13] = ATG_M_19_CIS: Attagene CIS-FACTORIAL HepG2 Assay for M19 Transcription Factor (Internal Marker) (AID 2282939); conditions: HepG2 Attagene CIS-FACTORIAL M19 internal marker reporter; actives raise or lower the signal
Procedure, shortened: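 HepG2 cells transiently transfected with cis-regulated multiple reporter transcription units were dosed for 24 h; reporter mRNA was quantified by RT-PCR, 6-FAM primer-extension labelling, HpaI digestion and capillary electrophoresis, with bidirectional fitting against DMSO baseline.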

[14] = ATG_Ets_CIS: Attagene CIS-FACTORIAL HepG2 Assay for human Erythroblast Transformation Specific (ETS) (AID 2282941); conditions: HepG2 ETS cis-reporter transcription, actives raise or lower the signal
Procedure, shortened: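 Cis-regulated reporter mRNA induction in HepG2 (transient transfection), 24 h exposure, RT-PCR plus capillary electrophoresis detection; DMSO serves as negative control and baseline.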

[15] = target: Hepatocyte nuclear factor 3-beta (Homo sapiens) (UniProt Q9Y261); assay: ATG_FoxA2_CIS: Attagene CIS-FACTORIAL HepG2 Assay for human Forkhead box A2 (FOXA2) (AID 2282942); conditions: HepG2 cis-reporter transcription factor activity, 24 h; actives raise or lower the signal
Procedure, shortened: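 HepG2 transiently transfected with a multiplexed cis-promoter reporter library read endogenous FOXA2 activity. After 24 h compound exposure, reporter mRNA was quantified by RT-PCR, HpaI digestion and capillary electrophoresis. Bidirectional fit against DMSO.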

[16] = ATG_FoxO_CIS: Attagene CIS-FACTORIAL HepG2 Assay for human Forkhead box O (FoxO) (AID 2282943); conditions: HepG2 Attagene cis-reporter, FoxO element, mRNA; actives raise or lower the signal
Procedure, shortened: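 Transfected HepG2 reporter cells exposed to test chemical for 24 h; reporter RNA measured by reverse transcription, PCR and fluorescent capillary electrophoresis; curves fitted for increases and decreases against DMSO.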

[17] = ATG_GATA_CIS: Attagene CIS-FACTORIAL HepG2 Assay for human GATA Binding Protein (AID 2282944); conditions: HepG2 GATA cis-element reporter, Attagene multiplex mRNA; actives raise or lower the signal
Procedure, shortened: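 HepG2 cells transiently transfected with multiplexed cis-element reporter units reflecting endogenous transcription factor activity; reporter mRNA measured after 24 h dosing by RT-PCR, 6-FAM labeling, HpaI digestion and capillary electrophoresis. Bidirectional fitting versus DMSO baseline.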

[18] = ATG_GLI_CIS: Attagene CIS-FACTORIAL HepG2 Assay for human Zinc Finger Protein GLI1 (AID 2282945); conditions: HepG2, Attagene cis-factorial reporter mRNA, GLI element; actives raise or lower the signal
Procedure, shortened: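 Transiently transfected HepG2 cells report endogenous transcription factor activity via cis-element-driven reporter units. After 24 h compound exposure, reporter mRNA was measured by RT-PCR with capillary electrophoresis; bidirectional fitting against DMSO baseline.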

[19] = ATG_M_61_CIS: Attagene CIS-FACTORIAL HepG2 Assay for M61 Transcription Factor (Internal Marker) (AID 2282937); conditions: HepG2 Attagene CIS-FACTORIAL M61 internal marker reporter; actives raise or lower the signal
Procedure, shortened: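 HepG2 cells transiently transfected with multiplexed cis-promoter reporter units reporting endogenous transcription factor activity, measured 24 h after dosing. Reporter mRNA quantified by RT-PCR and capillary electrophoresis; bidirectional fit against DMSO baseline.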

Measured: AC50

Sequence of Aryl hydrocarbon receptor (Homo sapiens) (P35869 whole entry, looked up): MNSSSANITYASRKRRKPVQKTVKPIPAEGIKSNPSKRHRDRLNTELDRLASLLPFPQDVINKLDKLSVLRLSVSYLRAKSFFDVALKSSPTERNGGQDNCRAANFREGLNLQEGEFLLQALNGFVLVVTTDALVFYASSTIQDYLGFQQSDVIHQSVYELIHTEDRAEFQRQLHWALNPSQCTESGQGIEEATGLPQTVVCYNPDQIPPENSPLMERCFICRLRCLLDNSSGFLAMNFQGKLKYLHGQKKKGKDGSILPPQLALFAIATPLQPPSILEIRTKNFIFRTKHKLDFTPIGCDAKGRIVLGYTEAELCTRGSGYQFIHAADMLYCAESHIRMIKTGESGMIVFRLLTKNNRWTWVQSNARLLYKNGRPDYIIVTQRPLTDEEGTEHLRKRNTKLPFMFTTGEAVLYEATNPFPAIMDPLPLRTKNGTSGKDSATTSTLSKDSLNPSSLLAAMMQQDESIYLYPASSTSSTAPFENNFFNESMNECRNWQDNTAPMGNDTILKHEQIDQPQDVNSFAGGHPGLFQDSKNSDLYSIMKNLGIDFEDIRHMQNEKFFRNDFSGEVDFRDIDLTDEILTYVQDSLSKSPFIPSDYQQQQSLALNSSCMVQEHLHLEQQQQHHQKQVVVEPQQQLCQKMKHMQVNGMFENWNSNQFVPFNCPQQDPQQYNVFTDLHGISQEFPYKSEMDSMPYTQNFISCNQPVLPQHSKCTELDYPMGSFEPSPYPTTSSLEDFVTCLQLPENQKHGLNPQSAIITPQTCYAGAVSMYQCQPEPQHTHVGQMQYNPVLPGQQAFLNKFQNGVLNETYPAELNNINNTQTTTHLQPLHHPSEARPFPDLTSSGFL
Sequence of CCAAT/enhancer-binding protein beta (Homo sapiens) (P17676 whole entry, looked up): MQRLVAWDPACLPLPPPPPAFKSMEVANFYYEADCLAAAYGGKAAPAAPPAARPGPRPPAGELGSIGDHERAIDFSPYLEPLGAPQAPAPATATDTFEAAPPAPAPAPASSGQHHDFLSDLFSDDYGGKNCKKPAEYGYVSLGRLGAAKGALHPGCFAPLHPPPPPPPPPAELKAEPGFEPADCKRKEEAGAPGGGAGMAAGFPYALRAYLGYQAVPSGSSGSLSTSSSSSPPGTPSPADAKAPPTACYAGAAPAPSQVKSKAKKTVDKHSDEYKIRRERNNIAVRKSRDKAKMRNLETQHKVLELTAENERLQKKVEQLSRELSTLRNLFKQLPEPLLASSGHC
Sequence of Hepatocyte nuclear factor 3-beta (Homo sapiens) (Q9Y261 whole entry, looked up): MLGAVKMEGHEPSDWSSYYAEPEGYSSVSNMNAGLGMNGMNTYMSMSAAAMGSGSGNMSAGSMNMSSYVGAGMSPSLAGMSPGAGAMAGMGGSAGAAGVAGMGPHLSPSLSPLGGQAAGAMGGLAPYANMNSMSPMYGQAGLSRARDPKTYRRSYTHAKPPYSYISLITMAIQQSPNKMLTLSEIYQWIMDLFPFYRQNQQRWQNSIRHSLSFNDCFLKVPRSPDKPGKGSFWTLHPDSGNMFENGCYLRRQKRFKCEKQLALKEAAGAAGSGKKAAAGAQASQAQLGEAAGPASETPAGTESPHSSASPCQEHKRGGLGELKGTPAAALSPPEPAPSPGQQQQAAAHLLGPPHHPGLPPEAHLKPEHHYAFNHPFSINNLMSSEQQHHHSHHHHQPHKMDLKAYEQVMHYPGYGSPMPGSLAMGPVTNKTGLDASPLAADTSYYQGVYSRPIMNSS
Sequence of Transcription factor E2F1 (Homo sapiens) (Q01094 whole entry, looked up): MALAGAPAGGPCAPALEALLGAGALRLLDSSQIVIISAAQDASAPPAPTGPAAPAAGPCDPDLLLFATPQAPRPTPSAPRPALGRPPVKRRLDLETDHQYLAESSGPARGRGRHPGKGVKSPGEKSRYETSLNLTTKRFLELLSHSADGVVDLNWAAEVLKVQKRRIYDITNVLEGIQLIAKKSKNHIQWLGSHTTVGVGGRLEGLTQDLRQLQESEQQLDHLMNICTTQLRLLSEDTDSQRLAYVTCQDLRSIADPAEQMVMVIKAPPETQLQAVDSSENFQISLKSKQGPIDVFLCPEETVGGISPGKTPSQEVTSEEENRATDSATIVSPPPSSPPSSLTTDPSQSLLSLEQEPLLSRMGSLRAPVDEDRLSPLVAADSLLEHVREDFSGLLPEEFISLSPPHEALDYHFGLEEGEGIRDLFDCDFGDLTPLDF
Sequence of Retinoic acid receptor alpha (Homo sapiens) (P10276 whole entry, looked up): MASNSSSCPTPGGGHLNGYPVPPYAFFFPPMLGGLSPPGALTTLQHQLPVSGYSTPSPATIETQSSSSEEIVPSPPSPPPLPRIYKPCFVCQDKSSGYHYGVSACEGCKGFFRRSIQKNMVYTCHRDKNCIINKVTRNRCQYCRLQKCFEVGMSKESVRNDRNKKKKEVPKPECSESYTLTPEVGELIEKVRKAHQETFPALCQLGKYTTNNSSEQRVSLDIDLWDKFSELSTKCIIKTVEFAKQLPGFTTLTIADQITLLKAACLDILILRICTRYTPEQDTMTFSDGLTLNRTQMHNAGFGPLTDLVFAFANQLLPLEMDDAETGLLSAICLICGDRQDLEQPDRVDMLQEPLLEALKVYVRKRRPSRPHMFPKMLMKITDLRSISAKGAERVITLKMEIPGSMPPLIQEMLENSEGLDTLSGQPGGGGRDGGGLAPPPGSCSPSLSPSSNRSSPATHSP

c1ccc2cc(Nc3ccc(Nc4ccc5ccccc5c4)cc3)ccc2c1
active: [5] 4 µM
not listed: [19]
inactive: all other assays above

COc1ccccc1N=Nc1c(S(=O)(=O)O)cc2cc(S(=O)(=O)O)cc(NC(C)=O)c2c1O
active: [5] 16.4 µM
not listed: [11]
inactive: all other assays above

OC[C@H]1O[C@@H]2O[C@H]3[C@H](O)[C@@H](O)[C@@H](O[C@H]4[C@H](O)[C@@H](O)[C@@H](O[C@H]5[C@H](O)[C@@H](O)[C@@H](O[C@H]6[C@H](O)[C@@H](O)[C@@H](O[C@H]7[C@H](O)[C@@H](O)[C@@H](O[C@H]8[C@H](O)[C@@H](O)[C@@H](O[C@H]9[C@H](O)[C@@H](O)[C@@H](O[C@H]1[C@H](O)[C@H]2O)O[C@@H]9CO)O[C@@H]8CO)O[C@@H]7CO)O[C@@H]6CO)O[C@@H]5CO)O[C@@H]4CO)O[C@@H]3CO
not listed: [19]
inactive: all other assays above

CC(C)(C)C1=CC(=O)C(C(C)(C)C)=CC1=O
active: [3] 87.6 µM | [4] 50 µM | [9] 26.8 µM | [12] 50 µM | [16] 50 µM | [17] 68.3 µM | [18] 81.7 µM
not listed: [11] | [14] | [19]
inactive: all other assays above

COC(=O)c1cccnc1
not listed: [11]
inactive: all other assays above

O=C1c2ccccc2C(=O)c2c(O)ccc(O)c21
active: [3] 3.02 µM | [5] 0.296 µM
not listed: [11] | [17]
inactive: all other assays above

CC=Cc1ccc(OCC)c(O)c1
active: [5] 11.3 µM
not listed: [17] | [19]
inactive: all other assays above

CCC(C)c1cc([N+](=O)[O-])cc([N+](=O)[O-])c1OC(=O)OC(C)C (centres undefined)
active: [2] 49.1 µM | [6] 25.8 µM | [7] 39.7 µM | [8] 100 µM | [12] 26.5 µM | [14] 26.1 µM | [15] 62.6 µM | [16] 164 µM | [17] 24.1 µM | [18] 27.1 µM
inactive: [1] | [3] | [4] | [5] | [9] | [10] | [13]

COCCOCCOCCO
not listed: [11]
inactive: all other assays above

CC(C)OCCO
not listed: [11]
inactive: all other assays above

CCCCCC(C=O)=Cc1ccccc1
not listed: [11] | [17] | [19]
inactive: all other assays above

CCN(CCC#N)c1ccc(N=Nc2ccc([N+](=O)[O-])cc2)cc1
not listed: [10]
inactive: all other assays above

C=C(C)CNCC
not listed: [11] | [14]
inactive: all other assays above

CC(=O)C(C)O (centres undefined)
not listed: [11] | [19]
inactive: all other assays above

CN1CCOCC1
not listed: [11]
inactive: all other assays above

[Cl][Au]([Cl])[Cl]
active: [5] 39.8 µM | [6] 72.6 µM
not listed: [11]
inactive: all other assays above
